Drawing on PubChem BioAssay (NCATS), this text covers max response, outcome and Potency for 21 molecules.

Structures are written as SMILES. Results filed as inconclusive are left out. A number with no mark means an inactive call. Active and inactive are the calls of the source. Calls follow the shape of the dose curve; as a rule, active = well fitted inhibition curve with a large enough effect; inconclusive = small, poorly fitted or top-dose-only effect; inactive = flat fitted curve, though single readings scatter.

Experiment in all cases: Cytotoxic Profiling of Annotated Libraries Using Quantitative High-Throughput Screening (AID 1296008); also: nearly all actives have a fitted effect of over 60% in size
What all share (conditions): Five cell lines viability, CellTiter-Glo ATP luminescence, 48-72 h; max response: active compounds read low

One assay concerns CRL-7250. In outline: (§1)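 Cells exposed to compounds for 48 or 72 hr at 37 degrees Celsius. Viability read as ATP-coupled luminescence with CellTiter-Glo after 10 min at room temperature.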
The test system of the next assay is HEK293. In outline: as §1
The test system of a further assay is HaCat. In outline: as §1
The next assay has as its system KB-3-1. The method, boiled down:
as §1

In the next assay the test system is NIH3T3. The method, boiled down: as §1
% is scaled to controls: 0 for no effect and ±100 for the full control effect; potency is read from the fitted curve at half-maximal effect.

With `C=C(C(=O)O)C1CC(OC(=O)CC(C)CC)C2(C)CCCC(=C)C2C1` (stereo not given), the max response is 4.7% with CRL-7250, 4.07% in the assay on HEK293 and 2.84% in the assay on KB-3-1. Also, the outcome in the assay with HaCat and with NIH3T3 was inactive.

Take `CCCCC(=O)N1c2ccccc2NC2=C(C(=O)CCC2)C1c1ccccc1Cl` (stereo not given): the call in the assay with CRL-7250 and in the assay with HaCat was inactive. For the same molecule, the max response in the assay on HEK293 is -3.83%; in the assay on KB-3-1, 6.63%; in the assay with NIH3T3, -4.77%.

Regarding `CC(C)C(NC(=O)c1ccc(O)cc1)C(=O)N1CCCC1C(=O)Nc1c(O)cccc1C(=O)O` (stereo not given), the max response in the assay on CRL-7250 was -0.89%; in the assay on HEK293, -9.61%; in the assay with HaCat, -4.47%; in the assay on KB-3-1, 5.36%. The result in the assay with NIH3T3 was inactive.

Regarding `COc1cc(O)c2c(c1Cl)CC(C)OC2=O` (stereo not given), the call in the assay with CRL-7250, in the assay with HaCat and in the assay on NIH3T3 was inactive. Moreover, the max response in the assay on HEK293 was -0.0766%; in the assay on KB-3-1 it was 3.15%.

For `O=C(CCCCC1CCCCC1)N1CCC(c2cnc[nH]2)CC1`, the values for the max response in the assay on CRL-7250 and in the assay with KB-3-1 were -15.2% and -20.1%, respectively. Further, the Potency with HEK293 was 5.8 µM (active). Also, the molecule was called inactive with HaCat and in the assay with NIH3T3.

As for `COC(=O)C1=COC(OC2OC(CO)C(O)C(O)C2O)C2C(C)CC(=O)C12O` (stereo not given), the molecule was classed as inactive in the assay on CRL-7250, with KB-3-1 and with NIH3T3. Besides, the max response is 2.83% in the assay on HEK293 and -24.6% with HaCat.

For the molecule `Cc1nnc(-c2sc(NC(=O)[C@H](C(C)C)n3c(=O)[nH]c4ccccc4c3=O)nc2C)o1`, the max response in the assay with CRL-7250 is -59.8%; in the assay on HEK293 it was -6.7%; in the assay on HaCat it was -23.8%; in the assay on KB-3-1, 8.7%. Further, the call in the assay with NIH3T3 was inactive.

On to `C/C=C(\C)C(=O)OCC1OC(OC2OC(CO)C(O)C(O)C2O)C(O)C(O)C1O` (stereo not given), for which the call with CRL-7250, with HaCat and in the assay with KB-3-1 was inactive. Besides, the max response with HEK293 was -3.96%; with NIH3T3 it was -3.87%.

`OC[C@H]1O[C@@H](OCCc2ccccc2)[C@H](O)[C@@H](O)[C@@H]1O`: the max response was -3.7% in the assay on CRL-7250, 3.92% in the assay with HEK293, 6.47% with KB-3-1 and 4.48% in the assay with NIH3T3. Besides, in the assay with HaCat, the result was inactive.

In the case of `CC(O)C1CCC2C3CCC4CC(OC5OC(C(=O)O)C(O)C(O)C5O)CCC4(C)C3CCC12C` (stereo not given), the max response with CRL-7250 was -11.7%; in the assay with HEK293, -10.1%; in the assay with KB-3-1 it was -9.6%; with NIH3T3, -3.21%. Further, in the assay with HaCat, the molecule was called inactive.

Consider `O=C(OC[C@H]1O[C@@H](Oc2ccccc2CO)[C@H](O)[C@@H](O)[C@@H]1O)c1ccccc1`, for which the max response in the assay on CRL-7250 was -0.775%; with HEK293, 0.13%; with HaCat it was 0.855%; in the assay with KB-3-1, 3.27%. Besides, in the assay with NIH3T3, the outcome was inactive.

On to `O=C1NC(=O)/C(=C/c2cccc(C(F)(F)F)c2)S1`, for which the result in the assay on CRL-7250 and with HEK293 was inactive. The max response with HaCat was 3.45%; with KB-3-1 it was -2.21%; in the assay on NIH3T3 it was 4.34%.

`CC1=CC2=C(C)C(=O)C(C)(O)C(O)C2CO1` (stereo not given): the max response with CRL-7250 was -6.39%; in the assay on HEK293, -9.93%; in the assay with KB-3-1, 5.71%; in the assay with NIH3T3, 1.32%. Also, in the assay with HaCat, the molecule was called inactive.

Turning to `CN[C@H](CNC(=O)N1CCC[C@@H]([C@@H](OCCNC(=O)OC)c2cccc(Cl)c2)C1)C[C@H]1CCCOC1`, the values for the max response in the assay with CRL-7250, with HEK293 and in the assay on KB-3-1 were -5.16%, 0.31% and 1.87%, respectively. Besides, the outcome with HaCat and in the assay on NIH3T3 was inactive.

With `COc1cc(O)cc2c1C(=O)OC(C)CCCCCCC2` (stereo not given), the max response in the assay on CRL-7250 is 0.54%; with HEK293 it was -6.62%; with NIH3T3, -11.2%. Besides, the call in the assay with HaCat and in the assay with KB-3-1 was inactive.

In the case of `CCC(C)C1NC(=O)C2C(C)CCN2C(=O)C(CC(O)CO)OC(=O)CCNC(=O)C(C)N(C)C(=O)C(C(C)C)N(C)C1=O` (stereo not given), the results for the max response with CRL-7250, in the assay on HEK293 and in the assay with KB-3-1 were -3.99%, -0.256% and 0.529%, respectively. Besides, the molecule was called inactive with HaCat and in the assay on NIH3T3.

Turning to `COC(=O)c1ccc(OC)cc1O[C@@H]1O[C@H](CO[C@@H]2OC[C@@H](O)[C@H](O)[C@H]2O)[C@@H](O)[C@H](O)[C@H]1O`, the results for the max response in the assay with CRL-7250, in the assay on HEK293 and with HaCat were -0.542%, -1.51% and -6.53%, respectively. The molecule was called inactive with KB-3-1 and with NIH3T3.

Take `C[C@@H]1C[C@@H](O)[C@@]23CO[C@]2(CO)C[C@@H](O)CC3[C@@]12CC(c1ccoc1)OC2=O` (stereo not given in full): the max response in the assay on CRL-7250 was -3.28%; in the assay with HEK293, 0.731%. The call in the assay with HaCat, in the assay on KB-3-1 and with NIH3T3 was inactive.

`COC1OC(=O)C2=C1C1(C)CCCC(C)(C)C1CC2O` (stereo not given): the max response is -6.21% in the assay on CRL-7250 and 1.96% with HEK293. For the same molecule, the outcome in the assay on HaCat, with KB-3-1 and in the assay with NIH3T3 was inactive.

For `COC(=O)C1=CO[C@@H](O[C@@H]2O[C@H](CO[C@@H]3O[C@H](CO)[C@@H](O)[C@H](O)[C@H]3O)[C@@H](O)[C@H](O)[C@H]2O)[C@@H]2C(CO)=CC[C@H]12`, the max response with CRL-7250 is -2.64%; with HEK293, 1.28%. Besides, the call with HaCat, in the assay with KB-3-1 and with NIH3T3 was inactive.

`CC/C=C/C=C/C1(C)OC(CC(CO)OC)=CC1=O` (stereo not given): the max response in the assay with CRL-7250 is -6.3%; in the assay on HEK293 it was -18.9%; in the assay with NIH3T3, 1.62%. The molecule was classed as inactive in the assay with HaCat and with KB-3-1.
